The text below walks through data of PubChem BioAssay AID1259422 (The Scripps Research Institute Molecular Screening Center, 2018).

Molecules are shown by their SMILES. Hit rate of the full screen: of about 640,000 compounds, about 9,300 (1.5%) were called active. This is one part of a sample in which actives are shown more often than they occur. Unmarked numbers belong to inactive results. Cut-off read from the data, not from the text of the source: active = inhibition above about 32%; inactive = the rest.

This experiment in a line: TEAD-YAP interaction inhibition, primary screen, TEAD-YAP interaction inhibitor project, luminescence, HEK-TIYL cells (AID 1259422).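 Note: 0% = median of test compound wells and 100% = reference inhibitor wells.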 As to conditions: TEAD-Gal4/YAP UAS-luciferase luminescence, at 9.12 µM, hits give high values.
With `O=C(Nc1cccc(N2CCC(NCCc3ccco3)CC2)c1)c1ccncc1`, the inhibition (as a rule, the change of the read-out against control, counted positive when it falls) was -5.63%.
For the compound `O=c1oc2ccccc2cc1-c1nnc(Nc2cccc3ccccc23)s1`, the inhibition was -25.6%.
Under `Oc1ccccc1-c1nc2cnccn2c1NCc1ccccc1` stands -6.9%.
Turning to `CCN(Cc1ccccc1)Cc1ccc([N+](=O)[O-])cc1`, the inhibition was 10.2%.
Under `Cn1nccc1C(=O)NC1CCCc2c1cnn2-c1ccc(F)cc1F` (centres undefined) stands 55.8% (active).
For `Cc1ccc(OCc2nn3c(Cn4cnc5ccccc54)nnc3s2)cc1`, the inhibition was 32.3% (active).
Consider `CCOc1ccc(NCCC(=O)c2ccc3c(c2)OCO3)cc1`, for which the inhibition is 6.84%.
Next, `CCCS(=O)(=O)N1CCCc2ccc(NC(=O)CC(C)C)cc21`: 3.52%.
With `O=C(COc1ccc(Cl)cc1Cl)N1CCCc2ccccc21`, the inhibition was -11.7%.
Under `Cc1cccc2c1CC(=O)NC21CCN(Cc2ccc3ccccc3c2)CC1` stands 7.07%.
Next, `CC(=O)c1cccc(NC(=O)c2nn3c(C(F)(F)F)cc(-c4ccc(Br)cc4)nc3c2Cl)c1`: 2.9%; `CC(Oc1ccc(Cl)cc1Cl)C(=O)Nc1ccc(C(=O)O)cc1` (centres undefined): 11.5%; `Cc1ccc(N2CCN(c3ncnc4c3cnn4-c3ccccc3)CC2C)cc1` (centres undefined): 9.96%.
Next, `O=C1CN(C(=O)CCl)c2ccccc2N1`: 14.1%; `O=C(NNS(=O)(=O)c1cccc(Cl)c1Cl)C12CC3CC(CC(C3)C1)C2`: -2.41%; `COc1ccc(/C=C2\SC(=O)N(Cc3ccc(C(=O)O)cc3)C2=O)cc1`: 1.76%.
As for `COc1ccc(-c2nc3ncnc(Nc4ccccc4)c3[nH]2)cc1`, the inhibition was 0.52%.
Next, `COC(=O)C1=C(C)NC2=C(C(=O)c3ccccc32)C1c1ccc(OC)cc1` (centres undefined): -0.11%; `CC(C)OCCCNc1c(-c2ccc(C(C)C)cc2)c(=O)c1=O`: 42.2% (active).
Next, `CCOc1ccc(Br)cc1CSC(=N)N`: 55.7% (active); `OC[C@@H]1CCCN1c1ccnc2c(-c3ccc4c(c3)OCO4)cnn12`: 55.2% (active).
`COc1cccc(/C=N/NC(=O)c2cc(-c3cccs3)[nH]n2)c1O`: the inhibition was 68% (active).
Next, `CCn1c(SCC(=O)Nc2nc3ccc(OC)cc3s2)nc2cccnc21`: 3.19%; `O=C(Nc1ccc(Cl)c(C(=O)O)c1)c1ncn[nH]1`: 1.11%.
Under `N#Cc1ccsc1NC(=O)COC(=O)CC12CC3CC(CC(C3)C1)C2` stands -33.5%.
With `CC(=O)C(C)(C)OC(=O)Nc1nccs1`, the inhibition was 4.65%.
Next, `O=C(Nc1ccc(N2CCOCC2)c(Cl)c1)c1ccc(-c2ccccc2[N+](=O)[O-])o1`: 11.7%; `CCOC(=O)c1ccc(Nc2c(-c3ccccc3)c(=O)c2=O)cc1`: -7.89%.
As for `COc1ccc(N2CCN(S(=O)(=O)c3ccc(Cl)cc3)CC2)c([N+](=O)[O-])c1`, the inhibition was 6.09%.
